Data: PubChem BioAssay (NCATS)
Records with an inconclusive call do not appear. The source made the active and inactive calls. The call rests on the fitted dose curve; in most records, active means well fitted inhibition curve with a large enough effect; inconclusive means small, poorly fitted or top-dose-only effect; inactive means flat fitted curve, though single readings scatter.

Experiments:
Experiment in all cases: qHTS profiling for inhibitors of Plasmodium falciparum proliferation (AID 504749); further: nearly all actives have a fitted effect of over 60% in size
Conditions in all cases: P. falciparum in erythrocytes, SYBR Green DNA, 72 h; series mostly up to 28.7 µM
[1] = system: CP238
Summary of the method: (§1)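 P. falciparum-infected erythrocytes (0.3% parasitemia, 2.5% hematocrit) incubated with compound 72 h at 37 C, 5% CO2. Parasite DNA detected by SYBR Green after lysis, overnight at room temperature; normalised to 0.29 uM artemisinin and DMSO.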

[2] = system: CP247
Summary of the method: as §1

[3] = system: CP250
Summary of the method: as §1

[4] = system: CP252
Summary of the method: as §1

[5] = system: CP256
Summary of the method: as §1

[6] = system: CP260
Summary of the method: as §1

[7] = system: CP262
Summary of the method: as §1

[8] = system: CP265
Summary of the method: as §1

[9] = system: CP266
Summary of the method: as §1

[10] = system: CP268
Summary of the method: as §1

Measured: Potency

CC(=O)Nc1ccc(/C=N/NC(N)=S)cc1
inactive: all assays above

CCCCCCCCCCCCCCCC(=O)NCCO
inactive: all assays above

CC(O)COc1ccccc1 (stereo not drawn)
inactive: all assays above

O=c1[nH]c(=O)c2[nH]c(=O)[nH]c2[nH]1
inactive: all assays above

Cc1ccc(C(C)C)cc2c(C)ccc1-2
inactive: all assays above

Cn1c(=O)c2c(ncn2CC2OCCO2)n(C)c1=O
inactive: all assays above

COc1ccc(S(=O)(=O)Nc2nnc(CC(C)C)s2)cc1
inactive: all assays above

O=C1c2c(O)cccc2Cc2cccc(O)c21
inactive: all assays above

NC(=O)NC(=O)Cc1ccccc1
inactive: all assays above

O=C(O)CC(O)C(=O)O (stereo not drawn)
inactive: all assays above

CC12CCC(CC1)C(C)(C)O2
inactive: all assays above

CCCCOC(=O)c1ccc(O)cc1
inactive: all assays above

O=Cc1ccccc1C=O
inactive: all assays above

C[C@](N)(Cc1ccc(O)cc1)C(=O)O
inactive: all assays above

COc1cc(C)c(Cc2cnc(N)nc2N)cc1OC
inactive: all assays above

CCn1cc(C(=O)O)c(=O)c2cnc(N3CCNCC3)nc21
inactive: all assays above

N[C@@H](CSCCCO)C(=O)O
inactive: all assays above

CCCOC(=O)c1ccccc1
not listed: [7]
inactive: all other assays above

CC1=C(/C=C/C(C)=C/C=C/C(C)=C/C(=O)O)C(C)(C)CCC1
inactive: all assays above

CC1(C)OC(=O)NC1=O
not listed: [6]
inactive: all other assays above

Cc1cc(O)cc2c1O[C@](C)(CCC[C@H](C)CCC[C@H](C)CCCC(C)C)CC2
inactive: all assays above

CCC(=O)c1ccc(O)cc1
inactive: all assays above

[O-][n+]1cccc(CO)c1
inactive: all assays above

CC(=O)CCC(=O)O
inactive: all assays above
